Read-out in test [1]: Monocyte Chemoattractant Protein-1 (MCP1), CCL2 (gene 6347)
The test is described as follows: BSK_3C_MCP1: BioMAP Diversity Plus: 3C Assay for Monocyte Chemoattractant Protein-1 (MCP1) Biomarker Activity (AID 2283017). Conditions: primary human endothelial cells (HUVEC); actives raise or lower the signal. In outline:
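Endothelial cells from human umbilical vein are dosed with chemical, cultured 24 h, then assayed for MCP-1 by ELISA; both increases and decreases are modelled against DMSO controls.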

Read-out in test [2]: Monocyte Chemoattractant Protein-1 (MCP1), CCL2 (gene 6347)
The test is described as follows: BSK_4H_MCP1: BioMAP Diversity Plus: 4H Assay for Monocyte Chemoattractant Protein-1 (MCP1) Biomarker Activity (AID 2283018). The conditions noted are these: primary human endothelial cells (HUVEC); actives raise or lower the signal. The procedure, abridged: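 Human umbilical vein endothelial cells (4H system) exposed to chemicals for 24 h in 96-well format. MCP-1 measured by ELISA; bidirectional fitting against DMSO, with SRB total-protein staining in parallel cultures for cytotoxicity.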

Read-out in test [3]: Monokine induced gamma interferon (MIG), CXCL9 (gene 4283)
Nature of the test: BSK_3C_MIG: BioMAP Diversity Plus: 3C Assay for Monokine induced gamma interferon (MIG) Biomarker Activity (AID 2283021). The conditions noted are these: primary human endothelial cells (HUVEC); actives raise or lower the signal. In outline: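 HUVEC primary endothelial cultures dosed with chemical; MIG quantified by ELISA at 24 h. Data fitted bidirectionally against DMSO control, with parallel SRB total-protein staining for cytotoxicity.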

The nature of test [4]: BSK_3C_SRB: Viability Assessment in the BioMAP Diversity Plus: 3C Assay (AID 2283023).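 Note: cells read 24 h after compound dosing; fitted both ways against DMSO so a hit may be signal rise or drop.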 Conditions: primary human endothelial cells (HUVEC). The procedure, abridged:
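Cells were dosed with chemical, cultured 24 h, fixed with 10% TCA, stained with 0.1% SRB and read at 560 nm. Human umbilical vein endothelium was used; DMSO served as negative control and baseline.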

Test [5] is described as follows: BSK_4H_SRB: Viability Assessment in the BioMAP Diversity Plus: 4H Assay (AID 2283027).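 For AC50: curves fitted both ways versus DMSO so AC50 may be loss or gain.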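 Note: cells exposed to compound for 24 h before staining.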 The conditions noted are these: primary human endothelial cells (HUVEC). In outline:
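Absorbance at 560 nm of SRB-stained total protein served as the viability read-out in confluent primary human umbilical vein endothelium 24 h after chemical treatment. Curves were fitted bidirectionally against DMSO as negative control.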

The nature of test [6]: BSK_BE3C_SRB: Viability Assessment in the BioMAP Diversity Plus: BE3C Assay (AID 2283028). Conditions: primary human bronchial epithelial cells. The procedure, abridged:
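Overt cytotoxicity was assessed as total protein in confluent human primary bronchial epithelial cultures 24 h after chemical addition, using 0.1% sulforhodamine B staining read at 560 nm.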

Read-out in test [7]: Monokine induced gamma interferon (MIG), CXCL9 (gene 4283)
Nature of the test: BSK_BE3C_MIG: BioMAP Diversity Plus: BE3C Assay for Monokine induced gamma interferon (MIG) Biomarker Activity (AID 2283035).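 Note: MIG protein measured by ELISA in BE3C cultures after 24 h of dosing.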 The conditions noted are these: primary human bronchial epithelial cells; actives raise or lower the signal. The procedure, abridged:
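MIG level was determined by ELISA after 24 h chemical treatment of primary human bronchial epithelial cells. Values were fitted bidirectionally with DMSO as the negative control and activity baseline.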

Read-out in test [8]: Plasminogen activator inhibitor-1 (PAI1), SERPINE1 (gene 5054)
Nature of the test: BSK_BE3C_PAI1: BioMAP Diversity Plus: BE3C Assay for Plasminogen activator inhibitor-1 (PAI1) Biomarker Activity (AID 2283037). Conditions: primary human bronchial epithelial cells; actives raise or lower the signal. The procedure, abridged:
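Primary human bronchial epithelial cells (BE3C system) exposed 24 h; PAI-1 quantified by ELISA. Parallel sulforhodamine B staining of total protein flags cytotoxicity. Bidirectional fit versus DMSO.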

Read-out in test [9]: Urokinase-type plasminogen activator receptor (uPAR), PLAUR (gene 5329)
Nature of the test: BSK_BE3C_uPAR: BioMAP Diversity Plus: BE3C Assay for Urokinase-type plasminogen activator receptor (uPAR) Biomarker Activity (AID 2283039).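 Note: uPAR protein level measured by ELISA on the cells; cells exposed to compound for one day before measurement.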 Conditions: primary human bronchial epithelial cells; actives raise or lower the signal. In outline:
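Primary human bronchial epithelial cells dosed for 24 h; uPAR quantified by ELISA with bidirectional fitting against DMSO. Overt cytotoxicity assessed in parallel cultures by SRB total-protein staining (0.1% SRB, 560 nm).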

Read-out in test [10]: Interleukin-8 (IL8), CXCL8 (gene 3576)
Nature of the test: BSK_CASM3C_IL8: BioMAP Diversity Plus: CASM3C Assay for Interleukin-8 (IL8) Biomarker Activity (AID 2283042).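 Note: IL-8 protein level quantified by ELISA.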 The conditions noted are these: primary human coronary artery smooth muscle cells; actives raise or lower the signal.

Read-out in test [11]: Human Leukocyte Antigen - DR isotype (HLADR), HLA-DRA (gene 3122)
Nature of the test: BSK_CASM3C_HLADR: BioMAP Diversity Plus: CASM3C Assay for Human Leukocyte Antigen - DR isotype (HLADR) Biomarker Activity (AID 2283043).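 Note: cell-surface HLA-DR protein level quantified by ELISA.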 Conditions: primary human coronary artery smooth muscle cells; actives raise or lower the signal.

Read-out in test [12]: Macrophage colony-stimulating factor (MCSF), CSF1 (gene 1435)
The test is described as follows: BSK_CASM3C_MCSF: BioMAP Diversity Plus: CASM3C Assay for Macrophage colony-stimulating factor (MCSF) Biomarker Activity (AID 2283044).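 Note: M-CSF protein amount quantified by ELISA after 24 h exposure.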 The conditions noted are these: primary human coronary artery smooth muscle cells; actives raise or lower the signal.

Read-out in test [13]: Low-density lipoprotein receptor (LDLR), LDLR (gene 3949)
Nature of the test: BSK_CASM3C_LDLR: BioMAP Diversity Plus: CASM3C Assay for Low-density lipoprotein receptor (LDLR) Biomarker Activity (AID 2283045).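 Note: LDLR protein level on the cell surface quantified by ELISA.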 Conditions: primary human coronary artery smooth muscle cells; actives raise or lower the signal.

Read-out in test [14]: Monocyte Chemoattractant Protein-1 (MCP1), CCL2 (gene 6347)
The test is described as follows: BSK_CASM3C_MCP1: BioMAP Diversity Plus: CASM3C Assay for Monocyte Chemoattractant Protein-1 (MCP1) Biomarker Activity (AID 2283046).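 Note: MCP-1 level quantified by ELISA 24 h after dosing.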 Conditions: primary human coronary artery smooth muscle cells; actives raise or lower the signal.

Test [15] can be described thus: BSK_CASM3C_Proliferation: Cell Proliferation Assessment in the BioMAP Diversity Plus: CASM3C Assay (AID 2283047).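 Note: sulforhodamine B total protein stain as relative cell number at 560 nm; sub-confluent cells exposed 48 h before staining; fitted both ways against DMSO so gain or loss of cell number.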 Conditions: primary human coronary artery smooth muscle cells.
The nature of test [16]: BSK_CASM3C_SRB: Viability Assessment in the BioMAP Diversity Plus: CASM3C Assay (AID 2283050). The conditions noted are these: primary human coronary artery smooth muscle cells.
Read-out in test [17]: Interferon-gamma inducible Protein 10 (IP10), CXCL10 (gene 3627)
The test is described as follows: BSK_hDFCGF_IP10: BioMAP Diversity Plus: hDFCGF Assay for Interferon-gamma inducible Protein 10 (IP10) Biomarker Activity (AID 2283053). The conditions noted are these: primary human foreskin fibroblasts; actives raise or lower the signal. The procedure, abridged:
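Primary human foreskin fibroblasts exposed to chemicals for 24 h. IP-10 measured by ELISA; changes fitted bidirectionally against DMSO baseline.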

Read-out in test [18]: Interleukin-8 (IL8), CXCL8 (gene 3576)
The test is described as follows: BSK_hDFCGF_IL8: BioMAP Diversity Plus: hDFCGF Assay for Interleukin-8 (IL8) Biomarker Activity (AID 2283058). Conditions: primary human foreskin fibroblasts; actives raise or lower the signal. In outline:
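IL-8 levels from compound-treated primary human fibroblasts were read by ELISA at 24 h, with DMSO serving as baseline for bidirectional fitting.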

Test [19] can be described thus: BSK_hDFCGF_Proliferation: Cell Proliferation Assessment in the BioMAP Diversity Plus: hDFCGF Assay (AID 2283059).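 Note: curves fitted for both rise and fall of signal versus DMSO baseline.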 Conditions: primary human foreskin fibroblasts. The procedure, abridged:
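This proliferation readout used SRB total-protein staining of human foreskin fibroblasts […], normalized to DMSO with bidirectional curve fitting.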

Read-out in test [20]: Macrophage colony-stimulating factor (MCSF), CSF1 (gene 1435)
Nature of the test: BSK_hDFCGF_MCSF: BioMAP Diversity Plus: hDFCGF Assay for Macrophage colony-stimulating factor (MCSF) Biomarker Activity (AID 2283060). Conditions: AC50: primary human foreskin fibroblasts, actives raise or lower the signal unless noted; outcome: primary human foreskin fibroblasts, actives raise or lower the signal unless noted. In outline: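 M-CSF levels, determined by ELISA, are taken at 24 h after dosing human skin fibroblasts. Responses in either direction are fitted with DMSO serving as the baseline.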

The structures appear in SMILES notation. Values joined by “and” are separate entries in the source; they are usually repeats but may differ in a detail not shown here. Identical values can stand only once. Active and inactive are the calls of the source. Rule for the calls: active = hit-call score of the fitted dose curve at least 0.9, where 1 is the maximum; inactive = score below 0.9.

What is called AC50 is the concentration at which the activity in the assay is half-maximal.

`COc1ccc(C(=O)c2ccccc2O)c(O)c1`: the outcome in test [1], in [2], in [3], in [5], in test [6] and in [7] was inactive. The result in test [9], in test [10], in [12], in test [13], in [14] and in [15] was inactive. Also, the result in test [16], in test [17], in [18] and in [20] was inactive. In addition, the AC50 in test [4] was 12.6 µM (active) and 13.7 µM (active); in [8], 24.5 µM (active) and 27.2 µM (active); in [11], 10.9 µM (active) and 5.66 µM (active); in [19] it was 25.3 µM (active) and 27 µM (active).
With `CC(C)C1OCCN1CCOC(=O)NCCCCCCNC(=O)OCCN1CCOC1C(C)C` (stereo not given), the result in [1], in test [2], in [3], in test [4], in test [5] and in [6] was inactive. In addition, the result in [7], in [8], in test [9], in test [10], in test [11] and in test [12] was inactive. The outcome in [13], in [14], in [15], in [16], in test [17] and in test [18] was inactive. The outcome in test [19] and in [20] was inactive.
As to `Cc1c(C(N)=O)cc([N+](=O)[O-])cc1[N+](=O)[O-]`, the outcome in test [1], in test [2], in test [3], in [4], in test [5] and in test [6] was inactive. The result in test [7], in test [8], in test [9], in test [10], in test [11] and in test [12] was inactive. Also, the result in [13], in test [14], in test [15], in test [16], in test [17] and in [18] was inactive. Besides, the result in [19] and in test [20] was inactive.
With `CC[N+](CC)(CC(=O)Nc1c(C)cccc1C)Cc1ccccc1`, the outcome in [1], in test [2], in test [3], in [4], in [5] and in [6] was inactive. Besides, the outcome in test [7], in test [8], in test [9], in test [10], in test [11] and in [12] was inactive. The outcome in test [13], in test [14], in test [15], in test [16], in test [17] and in [18] was inactive. Besides, the result in [19] and in [20] was inactive.
As to `CCCCC(CC)COC(=O)C=Cc1ccc(OC)cc1` (stereo not given), the AC50 is 33 µM (active) in [1]; 20 µM (active) and 27.4 µM (active) in test [2]; 31.8 µM (active) and 31.4 µM (active) in test [4]; 39 µM (active) and 36.8 µM (active) in test [5]; 13.9 µM (active) and 7.28 µM (active) in [11]; 13.2 µM (active) and 11.7 µM (active) in test [19]. Moreover, the AC50 in test [20] was 15.9 µM (active) and 12.6 µM (active). The result in test [3], in test [6], in test [7], in [8], in test [9] and in test [10] was inactive. Further, the outcome in [12], in test [13], in test [14], in [15], in [16] and in test [17] was inactive. Further, the result in test [18] was inactive.
As to `C1CN(CCOCCN2CCOCC2)CCO1`, the outcome in test [1], in test [2], in test [3], in [4], in test [5] and in test [6] was inactive. For the same compound, the result in test [7], in test [8], in test [9], in test [10], in [11] and in test [12] was inactive. For the same compound, the outcome in test [13], in [14], in test [15], in [16], in test [17] and in [18] was inactive. Further, the outcome in test [19] and in test [20] was inactive.

The record behind these values is PubChem BioAssay (EPA / NIEHS).
